We go through 40 molecules from PubChem BioAssay (Tox21).

Molecules are shown by their SMILES. Inconclusive results are not listed. Values without a mark were called inactive. The source made the active and inactive calls. Calls follow the shape of the dose curve; as a rule, active = well fitted cell-killing curve with a large enough effect in the repeat runs; inconclusive = weak or mixed curves, or effect the other way; inactive = flat fitted curve, though single readings scatter.
% is scaled to controls: 0 for no effect and ±100 for the full control effect; potency is read from the fitted curve at half-maximal effect.

The test is described as follows: qHTS assay to identify small molecule antagonists of the estrogen receptor alpha (ER-alpha) signaling pathway using the BG1 cell line in the presence of 0.1 nM 17-beta-estradiol - cell viability counter screen (AID 1259241). Also: nearly all actives have a fitted effect of over 40% in size. The note with it: VM7Luc4E2 (BG1) viability, CellTiter-Fluor protease, 22 h, 0.1 nM estradiol agonist added; series mostly up to 92.4 µM; activity change, negative = cytotoxicity: at the top concentration. The text has this: National Center for Advancing Translational Sciences [NCATS]
NIH Chemical Genomics Center [NCGC]
U.S. Environmental Protection Agency [EPA]
National Institutes of Environmental Health Sciences [NIEHS]
National Toxicology Program [NTP]
U.S. Food and Drug Administration [FDA]
Estrogen receptor (ER), a member of the nuclear hormone receptor plays an important role in development, metabolic homeostasis and reproduction. Two subtypes of ER, ER-alpha and ER-beta, have similar expression patterns with some uniqueness in both types. Endocrine disrupting chemicals (EDCs) and their interactions with steroid hormone receptors like ER causes disruption of normal endocrine function. Therefore, it is important to understand the effect of environmental chemicals in ER signaling pathway. For identifying ER antagonists, VM7Luc4E2 cell line was used to screen against Tox21 compound libraries.
VM7Luc4E2 cell line (provided by Denison MS, University of California) endogenously express full-length ER-alpha and is stably transfected with a plasmid containing four estrogen responsive elements (ERE) upstream of a luciferase reporter gene. The current screening for identification of ER-alpha inhibitors against Tox21 compound libraries used lower concentration (0.1 nM) of 17beta-Estradiol as a stimulator. The cytotoxicity of the Tox21 compound libraries against VM7Luc4E2 cell line was tested by measuring live-cell protease activity using CellTiter-Fluor assay in the same wells.
Tox21 Assay Protocol Summary:
VM7Luc4E2 cells were cultured in phenol red free assay medium containing 10% charcoal stripped FBS for 5 days prior to the assay. The cells were dispensed at 4,000 cells/well in 4 uL of assay medium into white wall/solid-bottom 1536-well plates (Corning Life Sciences, Corning, NY) using a Multidrop Combi (ThermoFisher Scientific, Waltham, MA) dispenser. After the assay plates were incubated at 37C and 5% CO2 for 24 hr, 23 nL of compounds dissolved in DMSO, positive controls or DMSO only was transferred to the assay plates by a Pintool station (Kalypsys, San Diego, CA). The transfer of compounds was followed by the addition of 1 uL of 0.1 nM (final concentration) agonist (17beta-Estradiol)/assay medium using a Flying Reagent Dispenser (FRD, Aurora Discovery, San Diego, CA). The plates were incubated at 37C and 5% CO2 for 22 hr. For cytotoxicity assay, 1 uL of CellTiter-Fluor reagent (Promega Corporation, Madison, WI) was added to each well using the FRD and after 30 min incubation at 37C and 5% CO2, The fluorescence intensity was measured using ViewLux plate reader (PerkinElmer, Shelton, CT).
For `CC(C)(Cl)[N+](=O)[O-]`, the “activity change, negative = cytotoxicity” value is 0%.
In the case of `[CH3][Sn]([CH3])([Cl])[Cl]`, the Potency result was “inactive”.
The same measure, in the same setting: for `CN(C)c1ccc(N(C)C)cc1` the value was 61.3 µM (active).
`CCOc1ccc(C(C)(C)COCc2cccc(Oc3ccccc3)c2)cc1`: the “activity change, negative = cytotoxicity” value was 9.12%.
Still for that read-out and setting: for `O=C1CN=C(c2ccccc2)c2cc(Cl)ccc2N1CC1CC1` the value was -0.886%.
Still for that read-out and setting: the figure for `c1ccoc1` is 0%; for `COc1nn(C(=O)NS(=O)(=O)c2ccccc2OC(F)(F)F)c(=O)n1C` it is 0.508%; for `O=S1OC[C@@H]2[C@H](CO1)[C@]1(Cl)C(Cl)=C(Cl)[C@@]2(Cl)C1(Cl)Cl` (stereo not given in full) it is 0.623%.
The same measure, in the same setting: the figure for `COP(=S)(OC)Oc1cc(Cl)c(I)cc1Cl` is 6%; for `CC[C@H]1C[C@H]2[C@@H]3CCC4=CC(=O)CC[C@@H]4[C@H]3CC[C@]2(C)[C@H]1O` it is 0.415% [at 42.5 µM].
In the case of `C(=NC1CCCCC1)=NC1CCCCC1`, the Potency entry was “inactive”.
As to `BrCC(Br)C1CCC(Br)C(Br)C1` (stereo not given), the “activity change, negative = cytotoxicity” value was -0.565%.
On the same count and under the same terms, the figure for `CCOS(C)(=O)=O` is 0%; for `[O-][Cl+]O` it is -5.87%.
Regarding `O=[N+]([O-])c1ccc(F)c([N+](=O)[O-])c1`, the Potency was 17.4 µM (active).
Same read-out and setting: for `O=C(CCl)c1ccc(Cl)cc1Cl` the value was “inactive”.
Regarding `Cc1cc(=O)[nH]o1`, the “activity change, negative = cytotoxicity” value was 6.62%.
On the same count and under the same terms, for `CCCCCCCCCCOC(=O)c1ccccc1C(=O)OCCCCCCCCCC` the value was 14.9%; for `COCCOCCO`, 7.14%.
On to `CCOP(=S)(OCC)Oc1nc(Cl)c(Cl)cc1Cl`, for which the Potency result was “inactive”.
As to `c1ccc(C2CC2)c(OCC2=NCCN2)c1`, the “activity change, negative = cytotoxicity” value was -2.62% [at 42.5 µM].
`CCCCC(CC)COP(=O)(Oc1ccccc1)Oc1ccccc1` (stereo not given): the “activity change, negative = cytotoxicity” value was 2.32%.
On the same count and under the same terms, for `CCCCNP(N)(N)=S` the value was -4.27%; for `CCOP(=S)(OCC)SCSCC`, -7.13%; for `C[C@]12CC[C@H]3[C@@H](CCC4=CC(=O)CC[C@@H]43)[C@@H]1CC[C@@H]2OC(=O)CCC1CCCCC1`, 2.7% [at 42.5 µM].
For the molecule `N#C/C(N)=C(/N)C#N`, the “activity change, negative = cytotoxicity” value was -7.28%.
`Cc1ccccc1C(=O)Nc1cccc(OC(C)C)c1`: the “activity change, negative = cytotoxicity” value is -3.72%.
Consider `CC1(C)CCC(Cc2ccc(Cl)cc2)C1(O)Cn1cncn1` (stereo not given), for which the “activity change, negative = cytotoxicity” value was 1.67%.
The same measure, in the same setting: the figure for `CCOP(O)OCC` is 1.04%; for `O=Cc1ccc2c(c1)OCO2` it is 16.6%.
Consider `C=CC(=O)OC(C)(C)C`, for which the “activity change, negative = cytotoxicity” value is 9.53%.
The same measure, in the same setting: the figure for `C[N+](C)(C)CCCl` is -2.09%; for `O=C(O)COc1ccc(Cl)cc1` it is 7.22%.
Turning to `CC(C)N(CCC(C(N)=O)(c1ccccc1)c1ccccn1)C(C)C` (stereo not given), the “activity change, negative = cytotoxicity” value was 1.44% [at 42.5 µM].
On the same count and under the same terms, for `COC(=O)C(Cl)C(=O)OC` the value was -0.793% [at 42.5 µM]; for `CCCCCCCCCC(=O)O[C@H]1CC[C@H]2[C@@H]3CCC4=CC(=O)CC[C@@H]4[C@H]3CC[C@]12C`, 2.63% [at 42.5 µM].
Still for that read-out and setting: the figure for `O=C(NC(=O)c1c(F)cccc1F)Nc1ccc(OC(F)(F)C(F)OC(F)(F)F)c(Cl)c1` (stereo not given) is 3.18% [at 42.5 µM]; for `CN1[C@@H]2CC[C@H]1CC(OC(=O)c1cc(Cl)cc(Cl)c1)C2` (stereo not given in full) it is 3.44% [at 42.5 µM].
On the same count and under the same terms, for `CN(N=O)c1ccc([N+](=O)[O-])cc1` the value was -8.69%; for `CC(C)=CCOc1c2occc2cc2ccc(=O)oc12`, 1.44% [at 42.5 µM].
